About 83,000 compounds went through this panel and 20% of them were active in at least one assay; those are over-represented in the sample as a whole.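 Single-dose data. Exposure time 48 hours. Values below 10 considered active.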 Calls of active or inactive are those of the source.
How the values were obtained:
Assay in all cases: NCI-60 one-dose screen, 48 h (100 = growth as untreated, 0 = no growth, -100 = all killed)
Conditions in all cases: 10 µM unless noted
DU-145 prostate = tested on: DU-145 prostate
K-562 leukemia = tested on: K-562 leukemia
MALME-3M melanoma = tested on: MALME-3M melanoma
MDA-MB-231 breast = tested on: MDA-MB-231 breast
RXF 393 renal = tested on: RXF 393 renal
SF-268 CNS = tested on: SF-268 CNS
SF-295 CNS = tested on: SF-295 CNS
SF-539 CNS = tested on: SF-539 CNS
UACC-257 melanoma = tested on: UACC-257 melanoma
M14 melanoma = tested on: M14 melanoma

Measured: growth

CC1(C)CC[C@]2(C(=O)NCC#CCN3CCOCC3)CC[C@]3(C)C(=CC[C@@H]4[C@@]5(C)Cc6c([nH]c7ccccc67)C(C)(C)[C@@H]5CC[C@]43C)[C@@H]2C1
inactive: DU-145 prostate 103% | K-562 leukemia 65.3% | MALME-3M melanoma 95% | MDA-MB-231 breast 91.4% | RXF 393 renal 98.6% | SF-268 CNS 87.7% | SF-295 CNS 79.7% | SF-539 CNS 107% | UACC-257 melanoma 47.5% | M14 melanoma 80.7%

CCc1c(Nc2ccc(C)cc2)[nH]c(N)nc1=S
inactive: DU-145 prostate 104% | K-562 leukemia 115% | MALME-3M melanoma 103% | MDA-MB-231 breast 98.8% | RXF 393 renal 113% | SF-268 CNS 103% | SF-295 CNS 96.2% | SF-539 CNS 103% | UACC-257 melanoma 104% | M14 melanoma 98.7%

COC(=O)C1=C(C(=O)ONCCN(C)C)C2C=CC1(C(Cc1ccccc1)Nc1ccc(F)cc1)O2 (stereo not given)
active: MALME-3M melanoma -9.2%
inactive: DU-145 prostate 95.6% | K-562 leukemia 10.5% | MDA-MB-231 breast 108% | RXF 393 renal 111% | SF-268 CNS 91.7% | SF-295 CNS 113% | SF-539 CNS 97.3% | UACC-257 melanoma 104% | M14 melanoma 101%

O=C(N=Nc1c(O)[nH]c2ccc(F)cc12)c1cc2ccccc2[nH]1
inactive: DU-145 prostate 95.9% | K-562 leukemia 91.7% | MALME-3M melanoma 99.8% | MDA-MB-231 breast 95.1% | RXF 393 renal 104% | SF-268 CNS 88.3% | SF-295 CNS 100% | SF-539 CNS 99.8% | UACC-257 melanoma 106% | M14 melanoma 94.9%

CN(C)c1ccc(-c2c(C#N)c(N)n3nc(N)c(C#N)c3c2C#N)cc1
inactive: DU-145 prostate 67.1% | K-562 leukemia 109% | MALME-3M melanoma 116% | MDA-MB-231 breast 43.2% | RXF 393 renal 65.5% | SF-268 CNS 77% | SF-295 CNS 104% | SF-539 CNS 78.2% | UACC-257 melanoma 113% | M14 melanoma 69.1%

O=C(OC(OC(=O)c1cc(Cl)cc(Cl)c1)c1cccc2ccccc12)c1ccccc1 (stereo not given)
inactive: DU-145 prostate 103% | K-562 leukemia 92.1% | MALME-3M melanoma 91% | MDA-MB-231 breast 95.5% | RXF 393 renal 110% | SF-268 CNS 94.8% | SF-295 CNS 107% | SF-539 CNS 103% | UACC-257 melanoma 96.1% | M14 melanoma 101%

Cc1cn(-c2cc(C(=O)Nc3cccc(C#Cc4cccc5[nH]nc(N)c45)c3)cc(C(F)(F)F)c2)cn1
inactive: DU-145 prostate 72.5% | MDA-MB-231 breast 29.8% | SF-268 CNS 58.6% | SF-295 CNS 67.2% | SF-539 CNS 25.3% | UACC-257 melanoma 18.1% | M14 melanoma 11.5%
active: K-562 leukemia 5.16% | MALME-3M melanoma -12% | RXF 393 renal 1.89%

COc1cc(C(=O)c2cnc(-c3ccc4cc[nH]c4c3)[nH]2)cc(OC)c1OC
active: DU-145 prostate -1.47% | K-562 leukemia 8.98% | MDA-MB-231 breast -48% | SF-295 CNS 5.4% | SF-539 CNS -5.7% | M14 melanoma 4.97%
inactive: MALME-3M melanoma 48.9% | RXF 393 renal 34.4% | SF-268 CNS 10% | UACC-257 melanoma 62.3%

CCCCCCCCOC(=O)c1ccc(O)c(OC)c1
inactive: DU-145 prostate 104% | K-562 leukemia 116% | MALME-3M melanoma 99.7% | MDA-MB-231 breast 85% | RXF 393 renal 100% | SF-268 CNS 83.8% | SF-295 CNS 98.7% | SF-539 CNS 92.6% | UACC-257 melanoma 86.6% | M14 melanoma 106%

FCc1nc2nc(Cl)c(Cl)nc2[nH]1
inactive: DU-145 prostate 104% | K-562 leukemia 93% | MALME-3M melanoma 97.3% | MDA-MB-231 breast 128% | RXF 393 renal 105% | SF-268 CNS 94.9% | SF-295 CNS 93.7% | SF-539 CNS 100% | UACC-257 melanoma 99.2% | M14 melanoma 107%

CCn1ccnc1C(=O)/C=C/c1ccc(CC(=O)Nc2ccc(F)cc2)cc1
inactive: MALME-3M melanoma 92.4% | MDA-MB-231 breast 25.9% | RXF 393 renal 26% | SF-295 CNS 22.2% | UACC-257 melanoma 83.5% | M14 melanoma 75.5%
active: DU-145 prostate -24.8% | K-562 leukemia 7.76% | SF-268 CNS 5% | SF-539 CNS 1.75%

CCNC(=S)NNC(=O)c1cc2ccc1CCc1ccc(cc1)CC2
inactive: DU-145 prostate 103% | K-562 leukemia 100% | MALME-3M melanoma 101% | MDA-MB-231 breast 100% | RXF 393 renal 109% | SF-268 CNS 95.4% | SF-295 CNS 93.2% | SF-539 CNS 101% | UACC-257 melanoma 109% | M14 melanoma 95%

Cc1cc2cc3cc(C)c(N)cc3[n+](C)c2cc1N
active: K-562 leukemia 9.81% | MALME-3M melanoma 1.11% | SF-295 CNS -4.54% | UACC-257 melanoma 5.88%
inactive: DU-145 prostate 19.1% | MDA-MB-231 breast 20.2% | RXF 393 renal 26.3% | SF-268 CNS 14.2% | SF-539 CNS 17.3% | M14 melanoma 18.7%

CN(C)C(C(N)=O)c1ccc(Cl)cc1 (stereo not given)
inactive: DU-145 prostate 107% | K-562 leukemia 98.8% | MALME-3M melanoma 103% | MDA-MB-231 breast 98.3% | RXF 393 renal 118% | SF-268 CNS 102% | SF-295 CNS 100% | SF-539 CNS 99.5% | UACC-257 melanoma 95.5% | M14 melanoma 96.7%

COc1cc(C2NC(c3cc(OC)c(OC)c(OC)c3)C(C#N)(C#N)C2(C#N)C#N)cc(OC)c1OC (stereo not given)
inactive: DU-145 prostate 102% | K-562 leukemia 109% | MALME-3M melanoma 96% | MDA-MB-231 breast 97.3% | RXF 393 renal 114% | SF-268 CNS 105% | SF-295 CNS 99.8% | SF-539 CNS 95.8% | UACC-257 melanoma 106% | M14 melanoma 92.9%

CC[C@H](CC[C@@H](C)[C@H]1CC[C@H]2[C@@H]3CC=C4C[C@@H](OCCc5nn[nH]n5)CC[C@]4(C)[C@H]3CC[C@]12C)C(C)C
inactive: DU-145 prostate 101% | K-562 leukemia 92.4% | MALME-3M melanoma 108% | MDA-MB-231 breast 117% | RXF 393 renal 129% | SF-268 CNS 100% | SF-295 CNS 98.1% | SF-539 CNS 103% | UACC-257 melanoma 103% | M14 melanoma 108%

N#Cc1cc(-c2nc3ccccc3s2)c(=O)n(NS(=O)(=O)c2ccc(Cl)cc2)c1N
inactive: DU-145 prostate 110% | K-562 leukemia 96.7% | MALME-3M melanoma 105% | MDA-MB-231 breast 87.2% | RXF 393 renal 109% | SF-268 CNS 97.8% | SF-295 CNS 110% | SF-539 CNS 93.9% | UACC-257 melanoma 111% | M14 melanoma 97.5%

CNC(=O)NCC1OC(n2cnc3c(NC(=O)Nc4ccccc4)ncnc32)C(O[Si](C)(C)C(C)(C)C)C1O[Si](C)(C)C(C)(C)C (stereo not given)
active: RXF 393 renal -37%
inactive: DU-145 prostate 52.2% | K-562 leukemia 34.5% | MALME-3M melanoma 48.9% | MDA-MB-231 breast 37.7% | SF-268 CNS 36% | SF-295 CNS 45.1% | SF-539 CNS 33.4% | UACC-257 melanoma 42.8% | M14 melanoma 33%

From PubChem BioAssay (NCI)
